High-throughput results (PubChem)
In the library only some 13% were active in any assay of this set; here they are far more common.
HCV inh = HCV inhibition; actives 3.4% (n = 340,000); Potency, µM (top dose mostly 41.8 µM), hits mostly inhibitors; Huh7.5.1 HCVcc-Cre infection, luciferase reporter, 44 h; active = well fitted inhibition curve with a large enough effect; inconclusive = small, poorly fitted or top-dose-only effect, or another doubt; inactive = no such curve, though single readings can be large or run the other way
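After 44 h co-culture of compound, cells and HCVcc-Cre (~0.5 moi), substrate is added for 15 min at room temperature and luciferase measured over 15 sec. Cells were seeded at 1,000/well and pre-cultured 4 h.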
LASV entry inh = blocks Lassa virus binding to or entry into cells. actives 1.2% (n = 300,000). AID 540256. Lassa virus pseudotype entry inhibition, cell reporter. Potency, µM (highest dose often 37.9 µM), hits mostly inhibitors; calls by dose curve; tested in HEK293 cells; note: nearly all actives have a fitted effect of over 50% in size
Marburg entry inh = Marburg virus entry inhibition; actives 1.8% (n = 300,000); Marburg virus pseudotyped entry inhibition, cell reporter; Potency, µM (top dose mostly 37.8 µM), most hits filed as inhibitors; calls by dose curve; tested in HEK293 cells
FMDV inh = blocks foot and mouth disease virus; FMDV antiviral cell-based qHTS; Potency, µM (doses to about 57.9 µM), usual class: inhibitors; actives 1.2% (n = 410,000); calls by dose curve; tested in HEK293T cells; note: read-out not given here; nearly all actives have a fitted effect of over 45% in size
CHX counter = counter-screen hit for Shiga toxin inhibitors, cycloheximide; cell reporter, cycloheximide protein synthesis inhibition counterscreen; max response, %; actives 12% (n = 300,000); in the data active = max response mostly above about 13%, no sharp cut-off; inactive = mostly below about 14%; note: read at 38.3 µM for the half of the compounds with a filed dose
Shiga toxin inh = Shiga toxin inhibition; AID 2315; Vero cells, Shiga toxin protein synthesis inhibition reporter; actives 9.2% (n = 290,000); inhibition, % at 38.7 µM; in the data active = inhibition mostly above about 28%, no sharp cut-off; inactive = mostly below about 43%
Numbers stand for hits; n = inactive; u = inconclusive; x = not tested or not shown.

SMILES	HCV inh	LASV entry inh	Marburg entry inh	FMDV inh	CHX counter	Shiga toxin inh
CCC1CCCCN1CCCNC(=O)c1ccc2nc(N3CCC(C)CC3)sc2c1 (centres undefined)	u	x	x	u	29	90
COc1ccc(-c2nc3ccccc3c(=O)o2)cc1	n	n	u	n	13	n
CNC(=O)Oc1cccc2c1OC(C)(C)C2	x	x	x	n	x	x
O=C(N/N=C/c1cccc([N+](=O)[O-])c1)c1ccccc1-n1cccc1	n	n	u	n	n	28
CCCn1nnc(NC(=O)c2ccco2)n1	n	n	u	x	n	n
O=C(Nc1c(-c2ccccc2)[nH][nH]c1=O)c1ccccc1	x	x	x	n	x	x
COCCn1c(C)cc(C(=O)CSc2nc3ccccc3c(=O)n2Cc2ccco2)c1C	u	u	u	n	23	96
CC1CN(C(=O)c2cccc(COc3ccccc3Cl)c2)CC(C)O1 (centres undefined)	n	n	u	n	40.3	135.3
CCN(CC)S(=O)(=O)c1ccc(N2CCCC2)c(NS(=O)(=O)c2ccc([N+](=O)[O-])cc2)c1	n	n	n	n	n	n
O=C(Cc1cccs1)N/N=C/c1ccco1	n	n	n	n	n	n
CN(c1ccccc1C(=O)Nc1ccc2c(c1)OCO2)S(C)(=O)=O	n	n	n	n	n	n
O=C(c1cc(Cl)cc(Cl)c1)N1CCN(c2cc(C(F)(F)F)nc3ccccc23)CC1	n	x	x	n	n	n
Cc1cccc(NC(=O)c2cc(-c3ccco3)nc3ccccc23)n1	n	n	n	n	16	95
COc1ccc(NC(=O)c2cc(-c3cc(F)ccc3OC)n[nH]2)cc1OC	x	x	x	n	x	x
Fc1cccc(-c2cc3nc4c(c(N5CCC6(CC5)OCCO6)n3n2)CCCC4)c1	12.6µM	n	u	x	28.3	107.8
CCOc1ccccc1C(=O)Nc1ccc2nc3c(c(Nc4ccc(OC)c(OC)c4)c2c1)CCCC3	x	10µM	u	u	x	x
O=C(O)Cc1ccc(C(=O)c2ccc(Cl)cc2)s1	n	n	n	n	n	n
CC(=O)/C(C#N)=C1\NC(=O)C(Cc2ccccc2Cl)S1 (centres undefined)	n	2.3µM	u	n	n	n
COc1ccc(/C=C/C(=O)NCC2COc3ccccc3O2)c(OC)c1 (centres undefined)	n	n	n	n	20	46
O=S(=O)(c1cccc(C(F)(F)F)c1)N1CCC(CO)(CCCc2ccccc2)CC1	n	x	x	n	n	n
CC(OC(=O)c1cn(-c2ccccc2)nc1-c1cccnc1)C(N)=O (centres undefined)	n	n	n	n	n	n
CCOC(=O)Nc1nnc(-c2ccccc2OC)s1	u	n	n	n	21	33
Cc1[nH]n(-c2ccccc2)c(=O)c1N=Nc1ccccc1O	4.47µM	u	u	n	n	n
CN(Cc1cccs1)C(=O)/C=C/c1ccccc1[N+](=O)[O-]	n	n	n	n	n	69
COCCn1c(=O)c(-c2cccc(C#N)c2)nc2cnc(N(C)C)nc21	x	x	x	n	x	x
SMILES	HCV inh	LASV entry inh	Marburg entry inh	FMDV inh	CHX counter	Shiga toxin inh
COc1ccccc1C1N=C(c2ccccc2C)NO1 (centres undefined)	n	n	u	n	44.3	122.5
COc1ccc(-c2cc(C(=O)Nc3ccc(S(N)(=O)=O)cc3)c3ccccc3n2)cc1OC	n	x	x	n	n	n
CC(C)(C)NC(=O)C(c1c[nH]c2ccccc12)N(C(=O)Cn1nnc(-c2ccc(F)cc2)n1)c1cccc(O)c1 (centres undefined)	10µM	u	11.2µM	u	n	n
Cn1c(CCN2CCN(c3ccccn3)CC2)nc2cc(NS(=O)(=O)c3ccccc3)ccc21	10µM	x	x	u	n	n
COc1ccc(C=NNC(=O)CCCCC(=O)NN=Cc2ccc(OC)cc2)cc1	n	u	n	n	x	x
Cc1ccc2[nH]c3c(c2c1)CCC3=O	u	n	n	x	n	n
CC(=NCc1ccccc1)c1ccc(O)cc1O	x	x	x	n	x	x
COc1ccc(NC(=O)CN(C)S(=O)(=O)c2ccc(C(=O)N3CCOCC3)s2)cc1	x	n	x	n	x	x
CCCN1Cc2cccc(C(=O)Nc3ccc4c(c3)OCCO4)c2C1=O	n	x	x	n	18.7	n
O=C(Nc1ccc(Oc2ccc(Cl)cc2)cc1)c1ncn[nH]1	n	n	u	n	n	n
O=C(Nc1cccc2ccccc12)/C(=C/c1ccc([N+](=O)[O-])cc1)NC(=O)c1ccccc1	u	n	n	n	n	n
COC(=O)C1CCN(S(=O)(=O)c2cn(C)c(=O)n(C)c2=O)CC1	n	x	x	n	n	n
CCOC(=O)N/N=C(\C)c1ccc(Br)cc1	n	n	u	x	30.6	n
